Hits are enriched below; roughly 6.8% of the tested compounds scored in any of these assays.
C diff growth = blocks growth of Clostridium difficile | 0.25% of 86,000 active | Clostridium difficile clinical isolate growth, OD600, 24 h; stronger effect = lower value | growth activity, negative = inhibition, % at 16 µg/mL (by protocol);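 active = mean growth activity at or below -80% and every replicate also at or below -80%; inconclusive = mean at or below -80% but some replicate above -80%; inactive = mean growth activity above -80%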;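 note: 0% = DMSO wells and -100% = levofloxacin 16 µg/mL wells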
T cruzi growth-1 = blocks T. cruzi growth in NIH3T3 culture. inhibition, % at 8.34 µM. 5.9% of 77,000 active. AID 624255. T. cruzi beta-gal in NIH3T3, GalScreen luminescence, 90 h;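 active = mean inhibition above about 93%, with at least 55% of replicates each passing it, limit read from the data, passing the limit was not always enough; inconclusive = only one of those two conditions holds; inactive = neither condition holds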
Pf Dd2 growth = inhibitors of Plasmodium falciparum Dd2 growth; P. falciparum Dd2 growth, SYBR Green, 72 h; stronger effect = lower value; activity change, % at 10 µM; 2.3% of 94,000 active; AID 1159554; in the data active = activity change below about -80%; inconclusive = no clear call, values can overlap the other calls
T cruzi growth-2 = Trypanosoma cruzi proliferation inhibition; inhibition, % at 8.35 µM; shares compounds with T cruzi growth-1; T. cruzi beta-gal in NIH3T3, GalScreen luminescence, 90 h; AID 651739; 72% of 5,600 active;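 active = mean replicate inhibition above about 95% and at least 55% of replicates individually reaching it, limit read from the data; inconclusive = only one of the two criteria is met; inactive = neither criterion is met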
T cruzi growth-3 = Trypanosoma cruzi proliferation inhibition; shares compounds with T cruzi growth-1; T. cruzi beta-gal in NIH3T3, GalScreen luminescence, 90 h; inhibition, % at 2.09 µM; 21% of 5,600 active;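 active = mean inhibition above about 95%, with at least 55% of replicates also reaching it, limit read from the data; inconclusive = meets just one of the two conditions; inactive = meets neither condition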;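 note: plate controls were neutral control median for no effect and positive control median for full effect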
NIH3T3 tox = cytotoxicity in mouse NIH/3T3 fibroblasts; NIH/3T3 viability, CellTiter-Glo ATP luminescence, 90 h; cytotoxicity (signal decrease), % at 8.35 µM; 14% of 5,600 active; shares compounds with T cruzi growth-1; AID 651742;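 active = mean signal decrease across replicates above about 35% based on untreated-well scatter, with enough replicates individually passing, limit read from the data; inconclusive = no rule stated though some were filed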;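 note: 0% = median of neutral control wells and 100% = median of positive control wells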
3T3 cytotox 2 = cytotoxicity in mouse NIH/3T3 fibroblasts. shares compounds with T cruzi growth-1. NIH/3T3 viability, CellTiter-Glo ATP luminescence, 90 h. inhibition, % at 24.9 µM. 56% of 5,600 active. AID 651744;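 active = mean loss of cell viability signal at or above a set limit, and enough replicates individually reaching it; inconclusive = meets only the mean limit or only the replicate share; inactive = meets neither condition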;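 note: 0% = median of neutral control wells and 100% = median of positive control wells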
An asterisk follows results filed as active; ? = inconclusive; . = not tested or not shown; ! = not active in a repeat.

SMILES | C diff growth | T cruzi growth-1 | Pf Dd2 growth | T cruzi growth-2 | T cruzi growth-3 | NIH3T3 tox | 3T3 cytotox 2
COc1ccccc1CN1C[C@@H]2N[C@H](C1)C2c1ccc(-c2cccc(C#N)c2)cc1 (stereo partly specified) | 31 | . | -24 | . | . | . | .
CC(C)C#Cc1ccc2c(c1)O[C@H](CN(C)C(=O)C1CCCCC1)[C@H](C)CN([C@@H](C)CO)S2(=O)=O | 4 | 90 | -1 | . | . | . | .
C[C@H](CO)N1C[C@H](C)[C@@H](CN(C)Cc2ccc(C(=O)Nc3ccccc3N)cc2)Oc2c(NC(=O)c3cnccn3)cccc2C1=O | -9 | 106* | -92* | 104* | 104* | 32 | 52*
C[C@H](CO)N1C[C@H](C)[C@@H](CN(C)S(C)(=O)=O)Oc2ccc(NC(=O)Cc3cn(C)c4ccccc34)cc2CC1=O | -3 | 25 | 6 | . | . | . | .
C[C@H]1CN([C@@H](C)CO)C(=O)c2ccccc2-c2ccccc2CO[C@H]1CN(C)S(C)(=O)=O | -1 | -9 | 44 | . | . | . | .
C[C@@H]1CN([C@H](C)CO)C(=O)Cc2cc(NC(=O)NC3CCCCC3)ccc2O[C@@H]1CN(C)Cc1ccc(Oc2ccccc2)cc1 | -6 | 49 | -13 | . | . | . | .
CCc1csc(N2[C@H](C#N)[C@H](c3ccc(-c4ccc(F)cc4)cc3)[C@H]2CO)n1 | 5 | 94 | -2 | . | . | . | .
Cc1ccc(-c2ccc3c(c2)O[C@H](CN(C)C(=O)C2CCCCC2)[C@H](C)CN([C@@H](C)CO)S3(=O)=O)cc1 | . | 118* | -25 | 95 | 73 | 50* | 106*
C[C@@H]1CN([C@H](C)CO)C(=O)Cc2cc(NS(=O)(=O)c3ccc(Cl)cc3)ccc2O[C@H]1CN(C)Cc1ccccc1 | 0 | 100* | 2 | 110* | 103* | 7 | 16
N#C[C@@H]1[C@H](c2ccc(C#Cc3ccccc3F)cc2)[C@@H](CO)N1C(=O)C1CC1 | -3 | 99* | -7 | 99* | 43 | 6 | 43*
CCCC#Cc1cnc2c(c1)C(=O)N([C@H](C)CO)C[C@H](C)[C@@H](CN(C)C(=O)Nc1cc(F)ccc1F)O2 | -18 | . | -63 | . | . | . | .
C[C@H]1CN([C@@H](C)CO)C(=O)c2cc(C3=CCCC3)cnc2O[C@H]1CN(C)Cc1ccc(C(=O)O)cc1 | 2 | 3 | 41 | . | . | . | .
COc1cccc(C#Cc2ccc([C@@H]3[C@@H](C#N)N(C(=O)c4ccccn4)[C@@H]3CO)cc2)c1 | 8 | 108* | -28 | 108* | 78 | 1 | -32
CO[C@@H]1CN(C)C(=O)c2cc(NS(=O)(=O)c3cccc(F)c3)ccc2OC[C@H](C)N(Cc2cc(F)ccc2F)C[C@@H]1C | 3 | 82 | -49 | . | . | . | .
O=C(C[C@H]1CC[C@H]2[C@@H](COC[C@H](O)CN2Cc2ccc3c(c2)OCO3)O1)Nc1ccccc1 | 4 | 45 | -9 | . | . | . | .
COc1ccc(NC(=O)Nc2cccc3c2O[C@@H](CN(C)Cc2ccc(C(=O)O)cc2)[C@@H](C)CN([C@H](C)CO)C3=O)cc1 | 2 | 102* | 1 | -19 | -18 | 6 | -10
COc1cccc(-c2ccc3c(c2)O[C@@H](CN(C)C(=O)C2CC2)[C@H](C)CN([C@@H](C)CO)S3(=O)=O)c1 | . | 72 | -54 | . | . | . | .
CCCC#Cc1ccc([C@H]2[C@@H](CO)N3CCCCN(S(=O)(=O)Cc4ccccc4)C[C@@H]23)cc1 | 17 | 82 | -23 | . | . | . | .
COCC#Cc1ccc([C@H]2[C@H](CO)N3CCCCN(S(=O)(=O)c4cccc(OC)c4)C[C@@H]23)cc1 | 0 | 108* | -27 | 97* | 39 | 13 | ?
COc1ccc(NC(=O)Nc2ccc3c(c2)C(=O)N([C@H](C)CO)C[C@H](C)[C@H](CN(C)C(=O)Nc2ccc(F)cc2)OCCCC[C@H](C)O3)cc1 | -4 | 73 | 5 | . | . | . | .
Cc1noc(C)c1S(=O)(=O)Nc1ccc2c(c1)C(=O)N([C@H](C)CO)C[C@@H](C)[C@H](CN(C)S(=O)(=O)c1ccc(F)cc1)O2 | -3 | -1 | 3 | . | . | . | .
Cc1ccc(S(=O)(=O)N(C)C[C@@H]2OCCCC[C@@H](C)Oc3ccc(NC(=O)Nc4ccc5c(c4)OCO5)cc3C(=O)N([C@H](C)CO)C[C@H]2C)cc1 | . | . | -73 | . | . | . | .
C[C@H]1CN([C@@H](C)CO)S(=O)(=O)c2ccc(C#CCN(C)C)cc2O[C@@H]1CN(C)C(=O)C1CC1 | -3 | 111* | -8 | 109* | 99* | 5 | 5
COc1ccc2c3c(n(C)c2c1)[C@H](CO)N(Cc1ccccc1F)CC31CN(C(C)=O)C1 | 6 | . | -25 | . | . | . | .
CCCC#Cc1ccc2c(c1)O[C@@H](CN(C)Cc1ccc3c(c1)OCO3)[C@@H](C)CN([C@@H](C)CO)S2(=O)=O | 11 | 126* | -75 | 89 | 103* | 29 | 105*
SMILES | C diff growth | T cruzi growth-1 | Pf Dd2 growth | T cruzi growth-2 | T cruzi growth-3 | NIH3T3 tox | 3T3 cytotox 2
COc1ccc(NC(=O)N(C)C[C@H]2Oc3ccc(NS(=O)(=O)c4ccc(OC)cc4)cc3CC(=O)N([C@@H](C)CO)C[C@@H]2C)cc1 | 7 | -14 | 40 | . | . | . | .
O=C(Nc1ccccc1F)N1CCCCN2[C@H](C1)[C@H](c1ccc(C3=CCCC3)cc1)[C@@H]2CO | 2 | 37 | 7 | . | . | . | .
CN1c2ccc(-c3cccc(C#N)c3)cc2[C@H]2[C@H](CCN2S(=O)(=O)c2ccc(F)cc2)[C@@H]1CO | 1 | 96* | 9 | 102* | 48 | 18 | 13
C[C@H](CO)N1C[C@H](C)[C@@H](CN(C)Cc2ccc(F)cc2)Oc2cc(C#Cc3ccccn3)ccc2S1(=O)=O | -7 | 127* | -34 | 106* | 102* | 4 | -10
O=C(Cc1ccncc1)NCC[C@H]1CC[C@@H](NC(=O)C2CCC2)[C@H](CO)O1 | . | -8 | 22 | . | . | . | .
Cc1cccc(-c2ccc(C3[C@@H]4CN(C(=O)c5ccncc5)C[C@H]3N4)cc2)c1 (stereo partly specified) | -8 | . | -9 | . | . | . | .
CCCC(=O)Nc1ccc2c(c1)C(=O)N(C)C[C@H](OC)[C@H](C)CN(CC1CCOCC1)[C@@H](C)CO2 | . | 2 | . | . | . | . | .
Cc1noc(C)c1S(=O)(=O)N(C)C[C@@H]1Oc2ccc(NS(=O)(=O)c3cn(C)cn3)cc2CC(=O)N([C@H](C)CO)C[C@@H]1C | -3 | -7 | 17 | . | . | . | .
C[C@H](NC(=O)C[C@@H]1CC[C@H](NC(=O)C2CCC2)[C@@H](CO)O1)c1ccccc1 | . | 13 | 6 | . | . | . | .

From PubChem BioAssay
